Dicer inh: inhibitors of human Dicer processing of pre-microRNA; Q9UPY3; cat-ELCCA pre-miR-21 Dicer processing, chemiluminescence; active compounds read high; z-score at 25 µM; hit rate 6% among 47,000; in the data active = z-score above about 3, passing the limit was not always enough;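 note: plate controls were vehicle for no effect and no enzyme for full effect; higher signal means more uncleaved substrate so more Dicer inhibition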
Active calls of the source: *. This excerpt belongs to a sample that is enriched for hits.

SMILES | Dicer inh
CC1(C)Cc2c(c(N3CCOCC3)nc3sc(C(=O)Nc4ccccc4)c(N)c23)CO1 | 2.3
CCCNC(=S)/N=C(\N)N1CCOCC1 | -0.24
Cc1onc(-c2ccccc2)c1C(=O)Nc1sc2c(c1C#N)CCC(C)C2 (stereo not given) | 4.7*
CCCCc1[nH]nc2c1C1(CCN(CC)CC1)C(C#N)=C(N)O2 | -6.9
CCCn1c(NCc2cccc(Br)c2)nc2ccccc21 | 1.3
Cn1c2c(c(=O)[nH]c1=O)C(c1ccc(F)cc1)C1=C(N2)c2ccccc2C1=O (stereo not given) | -0.29
Cc1ccc(-c2sc(N)nc2-c2ccc(Cl)cc2)cc1 | 1.3
COc1ccc(N=C2SCC(=O)N2CCc2ccc(OC)c(OC)c2)cc1 | 2.3
Cc1c(NS(=O)(=O)c2cn(C)cn2)c(=O)n(-c2ccccc2)n1C | 6*
CC(C)(CC(=O)O)CC(=O)Nc1ccc2ccccc2n1 | -1.6
CCN(CC)c1ccc(Nc2nc(-c3cccnc3)cs2)cc1 | 0.14
C=CCn1c(-c2cccs2)nc2ccccc21 | 125
CCOC(=O)c1sc(SC)c2c1CC(c1ccccc1)CC2=O (stereo not given) | 3.7*
CCOC(=O)C1CCN(C(=O)N2c3ccccc3Sc3ccccc32)CC1 | 4.8*
Nc1nc(-c2ccc(OCc3ccc(F)cc3)cc2)cs1 | -1.5
C=CCN1C(=O)C(O)(CC(=O)c2ccc(CC)cc2)c2ccccc21 (stereo not given) | 3.2*
CC1CCN(C(=O)Cn2nnc3sc4c(c3c2=O)CCC(C)C4)CC1 (stereo not given) | 3*
Cc1ccc(OCCSc2nc3ccccc3o2)cc1 | -1.5
C/S(=N\S(=O)(=O)c1ccccc1)c1ccccc1 (stereo not given) | 0.38
Clc1ccccc1CSc1nnnn1-c1ccccc1 | 0.72
CCOC(=O)c1oc2cc(O)c(CC)cc2c(=O)c1-c1ccc2c(c1)OCCO2 | 4.5*
CC12CN3CC(C)(CN(C1)C3c1ccc([N+](=O)[O-])o1)C2 (stereo not given) | 0.27
COCCOC(=O)Cn1nnc2sc3c(c2c1=O)CCC(C)C3 (stereo not given) | 0.73
CSc1ccc(-c2ccc(SC)cc2)cc1 | -0.48
Cc1ccc(S(=O)(=O)Nc2ccnn2C)cc1 | -1.1
SMILES | Dicer inh
Fc1ccc(NCc2ccc3c(c2)OCO3)cc1 | 323
O=C(O)CCCNc1nc(Cl)nc(N2CCCCC2)n1 | 5.7*
CC(=O)Nc1ccc(-n2sc3c(c2=S)-c2cccc(C)c2NC3(C)C)cc1 | 7.9
CCOC(=O)NC(=S)NCCc1c[nH]c2ccccc12 | 1
Cc1cc(C)c(S(=O)(=O)NCc2ccc3c(c2)OCO3)cc1Br | -1.2
CCNC(=S)Nc1ccc(C)cc1C | -0.32
O=C(Nc1ccc(F)cc1)c1cc2ccccc2o1 | -0.2
CC1=C(C(=O)Nc2ccccn2)C(c2ccc(Br)cc2)C2=C(CC(C)(C)CC2=O)N1 (stereo not given) | 4.1*
O=C(O)CCC(=O)Nc1nncs1 | 0.28
COCCN1C(=O)c2oc3ccc(F)cc3c(=O)c2C1c1ccc(C(=O)OC)cc1 (stereo not given) | -1
Cc1ccc(C2CC(C(F)(F)F)n3ncc(C(=O)NCc4cn(C)nc4C)c3N2)cc1 (stereo not given) | -0.66
COc1ccc(Cl)cc1NC(=O)C(=O)NCC1CCCO1 (stereo not given) | -0.43
COc1ccc(-c2noc(COc3ccc4c(c3)CCCC4)n2)cc1OC | 0.93
O=C(C1=C(O)C(=O)N(Cc2cccnc2)C1c1ccc(Cl)cc1)c1cccs1 (stereo not given) | 0.65
O=C1/C(=C/c2ccc3c(c2)OCO3)CCCc2ccccc21 | -1.7
O=C(O)[C@H]1CCCC[C@H]1C(=O)NCCC1=CCCCC1 | -0.86
NCc1ccc(S(N)(=O)=O)cc1 | -0.5
Cc1oc2ccc(NS(=O)(=O)c3ccccc3)cc2c1C(=O)O | 3.4*
O=C1CSC(c2ccc(F)cc2)N1c1ccccc1 (stereo not given) | 1.1
CS(=N)(=O)c1ccc(Oc2cccc(F)c2C#N)cc1 (stereo not given) | -0.46
CCN(CC)Cc1nc2ccccc2[nH]1 | 3.4*
Clc1ccc(/C=N/N2CCOCC2)cc1 | 1.2
COc1cccc2c1OC(c1cccnc1)N1N=C(c3ccccc3O)CC21 (stereo not given) | -0.4
CC(C)(C)NS(=O)(=O)c1cccc2c(N)cccc12 | -2.2
CCCOCCOC(=O)C1=C(C)NC2=C(C(=O)CC(C)(C)C2)C1c1ccsc1 (stereo not given) | 5.1*
SMILES | Dicer inh
COc1cccc2c(=O)c3ccccc3oc12 | -0.98
CCNc1nc(-c2ccccc2)cs1 | 3.3*
Cc1ccc(/C(O)=C2/C(=O)C(=O)N(c3ccc(O)cc3)C2c2ccccc2)cc1 (stereo not given) | 0.95
COc1ccc(C2OC(=O)c3ccccc3S2)cc1Br (stereo not given) | -0.31
Oc1ccccc1C/C=C/c1ccccc1 | 0.35
O=C(Nc1ccc(Cl)cc1)ON=C1CC2CCCC(C1)N2Cc1ccccc1 | -1.5
O=C1CC(c2cccs2)Cc2c1cnc1[nH]n(-c3ccccc3)c(=O)c21 (stereo not given) | 0.14
Cc1c(Cl)c(=O)[nH]c2c(Cl)cccc12 | -0.22
Cc1ccc(-c2nc(NC(=O)CSc3nnc4ccccn34)ns2)cc1 | 1.6
Nc1nc2c(-c3ccccc3)c(C(F)(F)F)sc2s1 | 4.2*
COc1ccc(OC)c(CNc2nc3ccccc3n2CCN2CCOCC2)c1 | 5.1*
N/C(=N\NC(=O)Nc1cccc(C(F)(F)F)c1)c1ccc(C(F)(F)F)cn1 | -0.57
COc1ccc(C2c3c(oc4ccccc4c3=O)C(=O)N2c2nncs2)cc1OC (stereo not given) | -0.76
CC(C)(C)Nc1nc(Oc2ccc(=O)n(-c3ccccc3)n2)nc(N2CCOCC2)n1 | -0.55
COc1ccc(S(=O)(=O)Nc2cc(C)ccn2)c(C)c1C | 0.46
c1ccc2cc3[nH]c(CN4CCOCC4)nc3cc2c1 | -0.55
C=CCSc1nc(C)c2cc(C)ccc2n1 | -0.03
Fc1ccc(NCc2cccnc2)cc1 | 3.2*
Cc1ccc(C2CC(=O)C3=C(C2)Nc2ccccc2NC3c2ccc3c(c2)OCO3)cc1 (stereo not given) | -1.1
COc1ccc(NS(=O)(=O)c2ccc(Br)cc2)cc1 | 2.3
CSc1cccc(NC(=O)Cn2nc(C)c(Oc3ccccc3)c2C)c1 | -0.64
CC(C)CCn1c(C2CC(=O)N(c3ccccc3)C2)nc2ccccc21 (stereo not given) | 3.7*
COc1ccc(C2CC(=O)C3=C(C2)NC(C)=C(C(=O)OC2CCCC2)C3c2cccc(O)c2)cc1 (stereo not given) | 0.15
O=C(Nc1ccc(Oc2cccc(C(F)(F)F)c2)nc1)Nc1cccs1 | -0.38
CCOC(=O)c1nnn(-c2nonc2N)c1CN(CC)c1ccccc1 | 5.1*
CCOC(=O)/C(C#N)=C/c1ccccc1 | -0.78
C=CCn1c(C(C)Oc2ccc(Cl)cc2)n[nH]c1=S (stereo not given) | -2.2
CCOC(=O)/C(C)=N/Nc1ccccc1 | -1
O=C(COc1ccc2c(=O)c(-c3ccccc3Cl)coc2c1)OCc1ccccc1 | 1.6
Cc1nc(-c2ccc3c(c2)OCC3)sc1C(=O)Nc1ccc(N2CCCCC2)cc1 | 2.2
